Source: PubChem BioAssay (EPA / NIEHS)
Results filed as inconclusive are left out. Activity calls are given as the source filed them. How the source made its calls, unless noted: active means hit-call score of the fitted dose curve at least 0.9, where 1 is the maximum; inactive means score below 0.9.

Tests used:
[1] = ATG_TCF_b_cat_CIS: Attagene CIS-FACTORIAL HepG2 Assay for human T-Cell-Factor with beta-catenin (TCF/b-cat) (AID 2282965); details: HepG2 TCF/beta-catenin cis-reporter transcription, actives raise or lower the signal
Procedure, shortened: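 Endogenous TCF/LEF activity read as reporter transcript level via RT-PCR and capillary electrophoresis fluorescence in transfected HepG2, 24 h exposure; gain or loss of signal fitted against DMSO controls.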

[2] = ATG_TAL_CIS: Attagene CIS-FACTORIAL HepG2 Assay for human TAL Basal Promoter (AID 2282966); details: HepG2 Attagene cis-factorial TAL promoter reporter; actives raise or lower the signal;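 further: background control endpoint measuring basal TAL promoter reporter mRNA not a specific factor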
Procedure, shortened: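 HepG2, transient MRTU transfection, 24 h compound exposure; RNA → oligo(dT) RT → PCR → 6-FAM primer extension → HpaI digest → CE fluorescence. Bidirectional curve fit vs DMSO. Background-control readout.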

[3] = ATG_TGFb_CIS: Attagene CIS-FACTORIAL HepG2 Assay for human Transforming Growth Factor (TGF) (AID 2282967); details: HepG2 Attagene CIS TGFb reporter, mRNA transcription; actives raise or lower the signal
Procedure, shortened: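 After a 24-hour incubation with compound, transfected HepG2 cells were lysed for RNA; reporter cDNA was amplified, fluorescently end-labeled and separated by CE. DMSO served as baseline for bidirectional fits.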

[4] = ATG_VDRE_CIS: Attagene CIS-FACTORIAL HepG2 Assay for human Vitamin D Receptor Element (VDRE) (AID 2282968); details: HepG2 VDRE cis-reporter transcription, actives raise or lower the signal
Procedure, shortened: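 Readout is VDRE-driven reporter mRNA reflecting endogenous factor activity in human HepG2 cells, sampled 24 h post-dose. Quantification used labelled RT-PCR products separated by capillary electrophoresis; bidirectional analysis relative to DMSO.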

[5] = target: Estrogen receptor (Homo sapiens) (UniProt P03372); assay: ATG_ERa_TRANS: Attagene TRANS-FACTORIAL HepG2 Assay for human Estrogen Receptor alpha (ERa) (AID 2282970; active means hit-call score of the fitted dose curve at least 0.9, where 1 is the maximum); details: HepG2 Attagene TRANS ERa GAL4 reporter, mRNA
Chain of Estrogen receptor (Homo sapiens) (P03372 whole entry, looked up, the tested form may be a part): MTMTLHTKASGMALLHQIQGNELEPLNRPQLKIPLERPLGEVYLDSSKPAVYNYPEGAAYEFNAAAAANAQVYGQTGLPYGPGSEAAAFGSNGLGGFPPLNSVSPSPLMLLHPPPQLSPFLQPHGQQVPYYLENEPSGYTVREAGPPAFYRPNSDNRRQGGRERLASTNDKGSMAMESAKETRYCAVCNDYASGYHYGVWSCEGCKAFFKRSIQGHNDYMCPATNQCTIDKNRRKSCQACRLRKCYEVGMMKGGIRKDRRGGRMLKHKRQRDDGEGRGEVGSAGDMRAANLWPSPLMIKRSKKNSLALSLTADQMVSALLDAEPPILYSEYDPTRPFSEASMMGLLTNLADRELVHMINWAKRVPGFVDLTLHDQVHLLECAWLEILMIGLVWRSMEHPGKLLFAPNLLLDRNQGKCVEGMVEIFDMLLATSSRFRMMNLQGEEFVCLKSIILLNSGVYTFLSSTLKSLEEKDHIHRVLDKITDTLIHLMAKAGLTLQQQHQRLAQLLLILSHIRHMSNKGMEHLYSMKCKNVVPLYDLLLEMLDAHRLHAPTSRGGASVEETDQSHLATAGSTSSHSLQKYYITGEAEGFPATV
Procedure, shortened: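 Reporter mRNA induction after 24 hours, detected by fluorescent RT-PCR and capillary electrophoresis, gives the read-out. Cells are HepG2 transiently transfected with GAL4-UAS reporter transcription units responding to chimeric NR-Gal4. Activity is taken as gain of signal over DMSO baseline.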

[6] = target: X-box-binding protein 1 (Homo sapiens) (UniProt P17861); assay: ATG_Xbp1_CIS: Attagene CIS-FACTORIAL HepG2 Assay for human X-box Binding Protein 1 (XBP1) (AID 2282972); details: HepG2 XBP1 cis-element reporter, Attagene multiplex; actives raise or lower the signal
Chain of X-box-binding protein 1 (Homo sapiens) (P17861 whole entry, looked up): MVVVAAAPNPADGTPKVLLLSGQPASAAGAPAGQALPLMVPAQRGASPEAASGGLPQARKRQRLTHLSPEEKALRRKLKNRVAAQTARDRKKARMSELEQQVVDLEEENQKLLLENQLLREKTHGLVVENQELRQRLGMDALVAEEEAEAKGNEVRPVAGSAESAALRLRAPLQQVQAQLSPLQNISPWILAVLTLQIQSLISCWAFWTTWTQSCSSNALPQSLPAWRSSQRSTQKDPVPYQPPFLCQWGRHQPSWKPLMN
Procedure, shortened: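 Changes in reporter transcript abundance, read by RT-PCR and capillary electrophoresis, reflect endogenous transcription factor activity. Transfected HepG2 cells received compound for 24 hours; DMSO defined baseline for bidirectional analysis.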

[7] = target: Estrogen-related receptor gamma (Homo sapiens) (UniProt P62508); assay: ATG_ERRg_TRANS: Attagene TRANS-FACTORIAL HepG2 Assay for human Estrogen-Related Receptor gamma (ERRg) (AID 2282977; active means hit-call score of the fitted dose curve at least 0.9, where 1 is the maximum;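 further: hits increase reporter signal over DMSO so potencies reflect activators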); details: HepG2 Attagene TRANS reporter, ERRg transactivation
Chain of Estrogen-related receptor gamma (Homo sapiens) (P62508 whole entry, looked up, the tested form may be a part): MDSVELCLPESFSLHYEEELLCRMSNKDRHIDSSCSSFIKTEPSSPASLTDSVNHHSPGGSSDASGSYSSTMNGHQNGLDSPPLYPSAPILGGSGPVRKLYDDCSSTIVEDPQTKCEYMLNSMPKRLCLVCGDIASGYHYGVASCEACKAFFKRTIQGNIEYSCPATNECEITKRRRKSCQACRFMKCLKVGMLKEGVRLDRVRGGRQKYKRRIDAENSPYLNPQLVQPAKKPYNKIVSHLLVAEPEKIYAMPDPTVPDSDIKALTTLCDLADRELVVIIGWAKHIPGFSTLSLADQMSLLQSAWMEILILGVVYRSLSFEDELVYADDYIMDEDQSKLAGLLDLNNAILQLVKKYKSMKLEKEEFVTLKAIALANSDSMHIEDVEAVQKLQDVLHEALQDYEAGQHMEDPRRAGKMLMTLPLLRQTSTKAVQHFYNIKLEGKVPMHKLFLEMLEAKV
Procedure, shortened: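 Exogenous NR-Gal4 chimera activity measured as reporter transcript induction after 24 h in transiently transfected HepG2 cells. RNA reverse-transcribed, PCR-amplified, 6-FAM-labelled and resolved by capillary electrophoresis; increase over DMSO baseline.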

[8] = target: Glucocorticoid receptor (Homo sapiens) (UniProt P04150); assay: ATG_GR_TRANS: Attagene TRANS-FACTORIAL HepG2 Assay for human Glucocorticoid Receptor (GR) (AID 2282978; active means hit-call score of the fitted dose curve at least 0.9, where 1 is the maximum;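 further: activators score as hits since higher reporter transcript over DMSO is fitted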); details: HepG2 Attagene TRANS GR reporter, mRNA transcription
Chain of Glucocorticoid receptor (Homo sapiens) (P04150 whole entry, looked up, the tested form may be a part): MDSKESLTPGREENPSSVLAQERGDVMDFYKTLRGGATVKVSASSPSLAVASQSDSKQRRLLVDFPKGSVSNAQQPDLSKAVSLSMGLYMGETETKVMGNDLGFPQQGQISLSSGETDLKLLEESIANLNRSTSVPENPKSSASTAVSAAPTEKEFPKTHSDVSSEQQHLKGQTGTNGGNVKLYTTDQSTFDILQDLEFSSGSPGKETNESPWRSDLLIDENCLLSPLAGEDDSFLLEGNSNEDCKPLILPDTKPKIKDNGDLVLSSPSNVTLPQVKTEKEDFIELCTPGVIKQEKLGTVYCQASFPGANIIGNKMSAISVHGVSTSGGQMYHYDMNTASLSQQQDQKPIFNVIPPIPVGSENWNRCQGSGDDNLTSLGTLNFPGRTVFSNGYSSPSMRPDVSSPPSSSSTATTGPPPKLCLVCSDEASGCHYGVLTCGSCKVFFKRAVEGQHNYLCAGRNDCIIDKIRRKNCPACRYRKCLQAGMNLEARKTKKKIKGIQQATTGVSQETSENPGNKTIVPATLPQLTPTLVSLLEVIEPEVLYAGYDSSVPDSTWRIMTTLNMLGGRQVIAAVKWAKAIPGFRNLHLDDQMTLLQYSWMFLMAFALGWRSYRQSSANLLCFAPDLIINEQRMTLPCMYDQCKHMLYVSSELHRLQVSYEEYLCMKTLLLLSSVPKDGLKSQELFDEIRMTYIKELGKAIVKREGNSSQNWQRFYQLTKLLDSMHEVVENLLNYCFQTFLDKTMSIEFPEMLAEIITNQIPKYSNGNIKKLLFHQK
Procedure, shortened: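 Fluorescent capillary-electrophoresis quantitation of reporter mRNA is the readout, taken 24 h after dosing human HepG2 cells carrying transiently transfected GAL4-UAS reporter units activated by chimeric NR-GAL4 fusions; activity scored as induction over DMSO.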

[9] = target: Bile acid receptor (Homo sapiens) (UniProt Q96RI1); assay: ATG_FXR_TRANS: Attagene TRANS-FACTORIAL HepG2 Assay for Farnesoid X Receptor (FXR) (AID 2282979; active means hit-call score of the fitted dose curve at least 0.9, where 1 is the maximum;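 further: hits raise reporter mRNA above DMSO so AC50 marks FXR activation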); details: HepG2 Attagene TRANS FXR-GAL4 reporter transcription
Chain of Bile acid receptor (Homo sapiens) (Q96RI1 whole entry, looked up, the tested form may be a part): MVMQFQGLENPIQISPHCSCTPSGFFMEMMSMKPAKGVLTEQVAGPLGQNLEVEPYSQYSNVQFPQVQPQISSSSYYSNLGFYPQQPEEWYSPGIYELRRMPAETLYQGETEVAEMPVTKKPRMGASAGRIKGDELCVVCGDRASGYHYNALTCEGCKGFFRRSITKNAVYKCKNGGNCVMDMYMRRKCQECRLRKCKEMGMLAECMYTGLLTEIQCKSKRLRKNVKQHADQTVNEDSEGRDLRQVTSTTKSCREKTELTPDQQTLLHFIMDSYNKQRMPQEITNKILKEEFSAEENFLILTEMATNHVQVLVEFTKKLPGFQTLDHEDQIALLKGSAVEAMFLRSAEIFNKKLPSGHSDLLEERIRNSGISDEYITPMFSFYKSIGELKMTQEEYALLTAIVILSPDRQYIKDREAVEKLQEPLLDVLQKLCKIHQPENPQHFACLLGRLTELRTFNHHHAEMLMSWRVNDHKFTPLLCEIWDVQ
Procedure, shortened: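 Read-out: fluorescent reporter transcripts quantified by capillary electrophoresis after RT-PCR of total RNA. Source cells were HepG2 transiently carrying chimeric NR-GAL4 plus GAL4-UAS reporter units, dosed 24 h. Activity fitted upward relative to DMSO baseline.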

[10] = target: Oxysterols receptor LXR-alpha (Homo sapiens) (UniProt Q13133); assay: ATG_LXRa_TRANS: Attagene TRANS-FACTORIAL HepG2 Assay for human Liver X Receptor alpha (LXRa) (AID 2282980; active means hit-call score of the fitted dose curve at least 0.9, where 1 is the maximum); details: HepG2 Attagene TRANS reporter, LXRa transactivation
Chain of Oxysterols receptor LXR-alpha (Homo sapiens) (Q13133 whole entry, looked up, the tested form may be a part): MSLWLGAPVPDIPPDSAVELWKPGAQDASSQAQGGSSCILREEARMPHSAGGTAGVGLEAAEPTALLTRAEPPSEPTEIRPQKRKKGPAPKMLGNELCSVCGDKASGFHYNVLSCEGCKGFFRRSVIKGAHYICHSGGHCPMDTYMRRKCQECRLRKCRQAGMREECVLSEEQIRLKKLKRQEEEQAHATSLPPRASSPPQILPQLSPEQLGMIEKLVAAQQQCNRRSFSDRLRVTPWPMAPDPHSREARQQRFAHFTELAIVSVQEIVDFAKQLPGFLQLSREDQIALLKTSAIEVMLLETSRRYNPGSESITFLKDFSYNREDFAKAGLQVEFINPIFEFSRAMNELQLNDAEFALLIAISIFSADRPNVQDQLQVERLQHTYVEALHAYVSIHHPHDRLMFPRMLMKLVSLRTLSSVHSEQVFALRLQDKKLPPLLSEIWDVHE
Procedure, shortened: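 Read-out: reporter transcript levels by RT-PCR plus capillary electrophoresis, fluorescence intensity. Transiently transfected HepG2, exogenous NR-GAL4 chimera, GAL4-UAS reporters; 24 h compound exposure. Activity = increase over DMSO negative control.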

[11] = target: Oxysterols receptor LXR-beta (Homo sapiens) (UniProt P55055); assay: ATG_LXRb_TRANS: Attagene TRANS-FACTORIAL HepG2 Assay for human Liver X Receptor beta (LXRb) (AID 2282981; active means hit-call score of the fitted dose curve at least 0.9, where 1 is the maximum); details: HepG2 Attagene TRANS GAL4-LXRb reporter, mRNA
Chain of Oxysterols receptor LXR-beta (Homo sapiens) (P55055 whole entry, looked up, the tested form may be a part): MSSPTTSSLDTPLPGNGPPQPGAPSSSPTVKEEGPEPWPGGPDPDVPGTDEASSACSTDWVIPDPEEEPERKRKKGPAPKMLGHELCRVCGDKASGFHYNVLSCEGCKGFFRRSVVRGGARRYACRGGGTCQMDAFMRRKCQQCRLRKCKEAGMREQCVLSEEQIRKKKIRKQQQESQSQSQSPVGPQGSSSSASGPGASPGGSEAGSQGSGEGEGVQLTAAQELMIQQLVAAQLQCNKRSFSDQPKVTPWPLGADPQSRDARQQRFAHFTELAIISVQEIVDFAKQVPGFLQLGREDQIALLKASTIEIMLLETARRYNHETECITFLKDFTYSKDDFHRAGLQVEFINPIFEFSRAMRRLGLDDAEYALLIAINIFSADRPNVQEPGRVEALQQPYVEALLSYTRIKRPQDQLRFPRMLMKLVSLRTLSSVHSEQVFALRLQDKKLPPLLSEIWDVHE
Procedure, shortened: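 After 24 h chemical treatment of transfected HepG2 cells carrying exogenous NR-Gal4 chimeras, reporter mRNA was quantified by fluorescent RT-PCR and capillary electrophoresis; activity taken as increase over DMSO controls.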

[12] = target: Hepatocyte nuclear factor 4-alpha (Homo sapiens) (UniProt P41235); assay: ATG_HNF4a_TRANS: Attagene TRANS-FACTORIAL HepG2 Assay for human Hepatocyte Nuclear Factor 4 alpha (HNF4a) (AID 2282982; active means hit-call score of the fitted dose curve at least 0.9, where 1 is the maximum); details: HepG2 HNF4a transactivation reporter, mRNA readout
Chain of Hepatocyte nuclear factor 4-alpha (Homo sapiens) (P41235 whole entry, looked up, the tested form may be a part): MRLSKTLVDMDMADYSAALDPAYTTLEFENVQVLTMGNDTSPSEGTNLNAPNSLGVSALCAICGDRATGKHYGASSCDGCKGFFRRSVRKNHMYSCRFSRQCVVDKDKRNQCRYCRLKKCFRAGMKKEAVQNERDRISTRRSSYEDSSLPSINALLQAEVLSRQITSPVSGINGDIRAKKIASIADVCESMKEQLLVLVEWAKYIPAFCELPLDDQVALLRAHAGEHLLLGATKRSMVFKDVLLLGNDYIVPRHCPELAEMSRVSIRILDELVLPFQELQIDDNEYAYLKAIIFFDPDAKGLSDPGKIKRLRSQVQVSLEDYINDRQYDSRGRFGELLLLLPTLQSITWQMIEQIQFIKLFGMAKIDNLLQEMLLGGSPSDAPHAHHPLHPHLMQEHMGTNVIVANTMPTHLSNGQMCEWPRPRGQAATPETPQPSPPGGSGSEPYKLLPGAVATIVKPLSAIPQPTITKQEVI
Procedure, shortened: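 Activity of an exogenous HNF4a–Gal4 fusion scored as induced GAL4-UAS reporter transcripts after 24 h chemical exposure of transfected human HepG2 cells. Read-out via RT-PCR with 6-FAM labelling and capillary electrophoresis; rise over DMSO baseline.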

[13] = target: Transcriptional activator Myb (Homo sapiens) (UniProt P10242); assay: ATG_Myb_CIS: Attagene CIS-FACTORIAL HepG2 Assay for human Myeloblastosis (Myb) Proto-Oncogene Transcription Factor (AID 2282986); details: HepG2 Attagene CIS-FACTORIAL Myb reporter transcription; actives raise or lower the signal
Chain of Transcriptional activator Myb (Homo sapiens) (P10242 whole entry, looked up): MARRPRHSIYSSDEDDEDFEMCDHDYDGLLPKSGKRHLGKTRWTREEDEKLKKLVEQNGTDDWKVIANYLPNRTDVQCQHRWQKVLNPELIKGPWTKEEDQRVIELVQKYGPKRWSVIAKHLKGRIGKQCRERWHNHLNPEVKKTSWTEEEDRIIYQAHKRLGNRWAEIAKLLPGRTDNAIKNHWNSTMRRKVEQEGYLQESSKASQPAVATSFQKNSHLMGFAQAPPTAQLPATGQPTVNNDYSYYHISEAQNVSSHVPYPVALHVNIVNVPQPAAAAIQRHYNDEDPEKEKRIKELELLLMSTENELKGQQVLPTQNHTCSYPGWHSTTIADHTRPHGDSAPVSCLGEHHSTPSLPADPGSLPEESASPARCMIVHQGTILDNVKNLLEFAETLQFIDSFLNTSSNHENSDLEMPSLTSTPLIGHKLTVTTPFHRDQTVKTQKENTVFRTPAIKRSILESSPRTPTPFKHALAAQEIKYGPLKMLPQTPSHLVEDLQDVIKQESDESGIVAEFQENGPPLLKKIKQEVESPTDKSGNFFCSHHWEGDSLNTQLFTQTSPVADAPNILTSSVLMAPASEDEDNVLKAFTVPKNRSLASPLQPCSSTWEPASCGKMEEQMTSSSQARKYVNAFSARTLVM
Procedure, shortened: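 Reporter transcript levels, quantified by fluorescent RT-PCR and capillary electrophoresis, serve as the read-out. Transfected HepG2 cells carrying cis-promoter reporter units are dosed for 24 hours, and curves are fitted bidirectionally against DMSO controls.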

[14] = ATG_M_32_TRANS: Attagene TRANS-FACTORIAL HepG2 Assay for M32 Transcription Factor (Internal Marker) (AID 2282984; active means hit-call score of the fitted dose curve at least 0.9, where 1 is the maximum); details: HepG2 Attagene TRANS M32 internal marker reporter
Procedure, shortened: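 Internal background reporter in transfected HepG2: after 24 h chemical exposure, RNA reverse-transcribed, reporter cDNA amplified, fluorescently labelled and HpaI-cut, then sized by capillary electrophoresis. Gain of signal fitted against DMSO control.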

[15] = ATG_M_06_TRANS: Attagene TRANS-FACTORIAL HepG2 Assay for M06 Transcription Factor (Internal Marker) (AID 2282983; active means hit-call score of the fitted dose curve at least 0.9, where 1 is the maximum); details: HepG2 Attagene TRANS M06 internal marker reporter
Procedure, shortened: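 Read-out: fluorescent reporter cDNA fragments resolved by capillary electrophoresis after RT-PCR and HpaI cut. Source cells were HepG2 carrying transfected multi-reporter GAL4 constructs, dosed 24 h. Increase over DMSO control analysed.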

Measured: AC50

CN1CCc2cccc3c2[C@H]1Cc1ccc(O)c(O)c1-3
active: [2] 8.44 µM
not listed: [14] | [15]
inactive: all other assays above

CCCCOCC(C)OCC(C)O (centres undefined)
not listed: [7] | [8] | [9] | [15]
inactive: all other assays above

CCCCCc1cccc(=O)o1
inactive: [1] | [2] | [3] | [4] | [5] | [6] | [11] | [13]

CC(C)N1C(=O)c2ccccc2C1=O
active: [5] 42.8 µM
not listed: [7] | [8] | [9] | [11] | [12]
inactive: all other assays above

CCCCCCCCCCCCCCCCCC(=O)OCCCCCCCCCCCCCC(C)C
not listed: [7] | [9] | [14]
inactive: all other assays above
